Rows were chosen to be rich in hits. Some 4.8% of all compounds tested hit in one or more screens of this group.
HIF act = HIF pathway transcriptional activators, primary screen, cell-based, U2OS HRE-luciferase, luminescence; activation, % at 7.5 µM (by protocol); U2OS HRE-luciferase reporter; normalized: DMSO 0%, desferrioxamine 100%; hit rate 0.32% among 300,000;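 active = mean activation of at least 10% of the iron chelator positive control signal, with at least half of replicates also reaching 10%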
Mot1-301 SUMO = yeast Mot1-301 growth rescue at high temperature, primary screen, SUMOylation pathway inhibitor project, S. cerevisiae, ATP luminescence, 38.5C; S. cerevisiae Mot1-301 growth rescue; percent above DMSO median, 100 means doubled; growth rescue, % at 18.8 µM; hit rate 1% among 320,000; AID 2716, 2010;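 active = every valid replicate shows activation above 250% relative to neutral control wells; inactive = the rest, any valid replicate at or below 250%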;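 note: OY570 slx delta 5 strain wells were the positive control but not used for scaling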
ALR H2O2 inh = inhibitors of human ALR sulfhydryl oxidase, primary screen, biochemical, H2O2 detection, HRP-luminol luminescence, single point; AID 485317, 2010; purified ALR, DTT oxidation; inhibition, % (test concentration not listed); hit rate 3.8% among 290,000;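 active = mean replicate inhibition above about 79%, with every replicate also reaching it, limit read from the data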
Target sequence (P55789 whole entry, looked up): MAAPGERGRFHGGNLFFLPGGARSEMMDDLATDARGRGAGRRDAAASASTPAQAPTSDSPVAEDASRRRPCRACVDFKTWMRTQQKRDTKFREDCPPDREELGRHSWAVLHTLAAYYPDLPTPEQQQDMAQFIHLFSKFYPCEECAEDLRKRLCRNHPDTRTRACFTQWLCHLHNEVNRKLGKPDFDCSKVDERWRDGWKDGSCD
AI-2 QS mod = Vibrio harveyi AI-2 quorum sensing modulators, primary screen, JMH597 strain, luminescence/OD600 ratio; activity change, % at 7.5 µM; hit rate 0.4% among 300,000; AID 2094, 2009; Vibrio harveyi JMH597 AI-2 luminescence/OD600 ratio, 9 h; active compounds read low; strain lacks LuxN and CqsS sensors; 0 = neutral-control median; in the data active = activity change below about -75%, passing the limit was not always enough;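 note: luminescence divided by OD600 gain over 9 h not by final OD600 alone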
Numbers without * were called inactive; . = no result shown.

SMILES	HIF act	Mot1-301 SUMO	ALR H2O2 inh	AI-2 QS mod
CC1CCCN(CCC(=O)c2ccc(Br)cc2)C1 (stereo unspecified)	.	48	99*	.
COc1ccc(NC(=O)CSc2nc3ccsc3c(=O)n2Cc2ccccn2)c(OC)c1	2	-10	96*	.
O=C(OCCCOC(=O)c1ccccc1O)c1ccccc1O	0	2	-2	0
O=C(OCCc1ccccc1)c1cc(O)c(O)c(O)c1	6	242	99*	30
CN(C)S(=O)(=O)c1cccc(NC(=O)CSc2nc3c(cc2C#N)C(=O)CC(C)(C)C3)c1	1	-31	98*	16
CCc1ccccc1NC(=O)/C(=C/c1ccco1)c1ccccc1	0	17	5	13
COc1ccc(NC(=O)CSc2nc(=O)n(CCN(C)C)c3c2CCCC3)cc1	0	176	-16	8
O=C(CCOc1ccccc1)Nc1cccc([N+](=O)[O-])c1	0	11	3	-26
COc1ccc(CNC(=O)C/C(C)=N/NC(=O)c2ccc(OC)cc2OC)cc1	-33	169	.	49
CC(C)CCNC(=O)c1onc(CSc2nc3ccccc3[nH]2)c1C(=O)NCCC(C)C	0	661	4	-1
COC(=O)CC1C(=O)NCCN1C(=O)CSc1nnc(Nc2ccc(OC)cc2)s1 (stereo unspecified)	236*	14	.	32
CC(C)CN(C(=O)COc1ccc(-c2nnco2)cc1)C1CCS(=O)(=O)C1 (stereo unspecified)	0	-6	-1	7
CCOc1ccc(CC(C(N)=O)C(N)=O)cc1	-1	112	-5	21
O=C(NNc1nc2c(F)cc(F)cc2s1)C1=COCCO1	2	386	98*	24
CCc1cccc(C)c1NC(=O)CSc1nc(C)c(C)o1	0	3	-11	11
O=C(Cc1cccs1)N/N=C\c1ccc(O)cc1	0	-2	98*	6
O=C(Nc1ccc(N2CCOCC2)cc1N1CCOCC1)c1cccs1	0	-4	78*	2
CC(=O)NNC(=S)NC(=O)c1ccc(C)cc1	1	9	.	-28
COC(=O)c1sccc1NC(=O)c1ccccc1C(=O)O	0	-3	3	21
CS(=O)(=O)c1cccc(C(=O)N(CCc2ccccc2)Cc2cccs2)c1	15*	245	-4	-4
O=c1c2ccccc2nc(SCc2nc3ccccc3s2)n1Cc1ccco1	0	-2	87*	17
COc1ccc(OC)c(C2Nc3ccccc3NC3=C2C(=O)CC(C)(C)C3)c1 (stereo unspecified)	1	-10	99*	7
O=C(Cn1c(=O)oc2ccccc21)N1CCCC1	1	-24	-2	1
O=C(COc1ccccc1)N1CCN=C1SCc1ccc(F)cc1	0	0	98*	15
COc1ccc(Oc2coc3cc(O)ccc3c2=O)cc1	0	-10	-17	-94*
SMILES	HIF act	Mot1-301 SUMO	ALR H2O2 inh	AI-2 QS mod
O=C(CCS(=O)(=O)c1ccccc1Cl)NC1CCCCCC1	.	21	8	.
CCOC(=O)c1ccc(NC(=S)NC(=O)c2nn(CC)cc2Br)cc1	-4	-6	-5	14
O=C(CSc1nc2c(c(=O)n1-c1ccccc1)SCC2)N1CCOCC1	0	120	-1	20
CCOc1ccccc1NC(=S)N1CCN(c2cccc(OC)c2)CC1	0	1	98*	7
O=C(Cn1cnc2ccccc2c1=O)Nc1ccc(N2CCOCC2)cc1	0	0	.	-25
S=C(NCCc1ccccn1)Nc1cccc(Cl)c1	1	-3	97*	1
CC(C)n1c(-c2ccc(C(C)(C)C)cc2)n[nH]c1=S	0	-6	82*	18
Cc1ccc(CNS(=O)(=O)c2cc3c(cc2C)N(C)CCO3)cc1	0	9	89*	5
Cc1noc2ncnc(Sc3ccc(Br)cc3)c12	5	.	99*	-23
Cc1cccc(CS(=O)(=O)Cc2ccc(C(=O)NC3CCCCCC3)o2)c1	0	5	-2	25
Cc1ccc(C(=O)CC(C(=O)O)c2cn(CCC#N)c3ccccc23)cc1 (stereo unspecified)	.	339	96*	.
O=Cc1cc(Br)c(OC(=O)N2CCOCC2)c(Br)c1	-5	8	-12	-2
CCn1c(=O)cc(SCC(=O)Nc2ccc3c(c2)OCO3)c2ccccc21	1	-10	-2	22
CCCSCCCNC(=O)c1ccc(NC(=O)C2=CSCCO2)cc1	0	8	-3	9
COc1c(F)c(F)c(C(=O)O)c(Nc2cc(C)cc(C)c2)c1F	0	28	11	10
Cc1c(OCC(=O)NCCN2CCOCC2)ccc2c1oc(=O)c1ccccc12	0	11	-2	20
Nc1n[nH]c2cc(=O)n(-c3cccc(C(F)(F)F)c3)nc12	0	9	93*	21
Cc1nn(CCCC(=O)NCCCN2CCN(C)CC2)c(=O)c2c1sc1ccccc12	0	21	-11	8
COc1cccc2[nH]c3ccccc3c(=O)c12	-1	-28	-18	28
CCNC(=S)N(CCc1c(C)[nH]c2ccc(Cl)cc12)Cc1ccco1	-7	.	31	-2
O=c1c(O)c(-c2cc(O)c(O)c(O)c2)oc2cc(O)cc(O)c12	.	265*	99*	.
CCOC(=O)c1c(S(=O)(=O)NCc2ccc(C)o2)c(C)n(C)c1C	70*	-9	8	21
Cc1nn(C)cc1/C=C/C(=O)c1ccc(O)cc1	3	-9	99*	20
Cc1ccc2nc(C)c(C)nc2c1N	0	0	2	7
O=C(OCC(=O)N1CCN(C(=O)c2ccco2)CC1)c1cc(-c2ccc(Cl)c(Cl)c2Cl)nc2ccccc12	0	-10	.	34
SMILES	HIF act	Mot1-301 SUMO	ALR H2O2 inh	AI-2 QS mod
CCN(CC)CCCNC(=O)c1cc(-c2ccc(O)cc2)on1	0	-9	99*	29
O=C(O)CCN1C(=O)/C(=C/c2ccc(-c3nc4ccccc4s3)o2)SC1=S	1	3	62	15
CCCNC(=O)CS(=O)(=O)Cc1nc(-c2ccccc2C)oc1C	0	-24	-20	14
CCSc1nc(O)cc(=O)n1-c1ccc(OC)cc1	0	-17	-1	-2
CCc1nnc(NC(=O)c2cc(S(=O)(=O)N3CCN(c4ccccc4)CC3)ccc2Cl)s1	-2	-1	-5	21
COc1ccc(-c2noc(CN3CCN(C(=O)c4cccs4)CC3)n2)c(OC)c1OC	0	-5	1	6
Clc1ccc2nc(COc3ccccc3)[nH]c2c1	6	80	-9	-47
COCCOC(=O)C1=C(C)NC2=C(C(=O)CCC2)C1c1ccc(N(C)C)cc1 (stereo unspecified)	0	26	100*	8
CCN(CC)C(=O)CSc1nc(O)c(Cc2ccc(OC)cc2)c(=O)[nH]1	-22	-9	98*	6
Cc1ccccc1NC(=O)c1ccccc1O	408*	11	6	1
Oc1ccc(/C=N/Nc2cc(N3CCOCC3)nc(N3CCOCC3)n2)cc1O	0	-7	99*	12
CC(=O)c1cccc(NC(=O)CSCc2ccccc2)c1	2	.	97*	5

Bioassay records as filed in PubChem BioAssay.
